Measured values reported in PubChem BioAssay.
The source made the active and inactive calls. The rule behind the calls is not given here.

Assay: inhibition of PAO1 biofilm formation – strain PAO1, LB-PBS medium, absorbance 600 nm, primary screen (AID 1176); note: test concentration not given here
Details: P. aeruginosa PAO1 growth/biofilm, A600, 12 h; higher = more signal

z-score, inactive:
C[C@]1(C(=O)NCc2ccccc2)c2ccccc2C(=O)N(Cc2ccc(OC(F)(F)F)cc2)[C@H]1c1ccc(CO)cc1 0.609
O=C1O[C@@H](c2ccccc2)[C@@H](c2ccccc2)N2[C@@H](c3ccc(O)cc3)[C@]3(C(=O)Nc4ccc(C#CC5=CCCCC5)cc43)[C@@H](C(=O)O)[C@H]12 2.85
O=C(O)[C@@]1(Cc2ccccc2)N=C(c2ccc(OCCCO)cc2)O[C@H]1c1ccccc1 -0.692
NC(=O)NCC#Cc1ccc2c(c1)[C@]1(C(=O)N2)[C@H](C(=O)N2CCCCCCC2)[C@H]2C(=O)O[C@H](c3ccccc3)[C@H](c3ccccc3)N2[C@@H]1c1ccc(OCCO)cc1 2.1
CC(C)C[C@@H]1NC(=O)[C@H]2C[C@@H](C(=O)NCCCCCNC(=O)CS)[C@@H](c3cccc(OCCO)c3)N2C1=O 0.326
COC(=O)[C@@]1(Cc2ccccc2)[C@H]2c3cc(C(=O)N4CCCC4)n(C)c3C[C@H]2CN1C(=O)c1ccccc1 0.976
Cc1ccc(S[C@]2(C(=O)NCC(C)C)CC(=O)N(Cc3ccccc3)[C@@H]2c2ccc(CO)cc2I)cc1 0.282
COCCOC(=O)N1C(=O)[C@@]2(c3cc(C#CCCO)ccc31)[C@H](c1ccccc1OCCO)N1[C@H](c3ccccc3)[C@H](c3ccccc3)OC(=O)[C@H]1[C@@H]2C(=O)N1CCN(c2ncccn2)CC1 1.6
CC(c1ccccc1)C(O)C1C=CC2C(=O)NC(=O)C2N1Nc1ccccn1 (stereo not given) 1.33
[N-]=[N+]=NCc1ccccc1C[C@@]1(C(=O)N2CCOCC2)N=C(c2ccc(OCCCO)cc2)O[C@@H]1c1ccccc1CN=[N+]=[N-] 2.03
O=C(NCc1ccccc1)[C@]1(CCS(=O)(=O)c2ccccc2)N=C(c2ccc(OCCCO)cc2)O[C@@H]1c1ccccc1 0.0937
O=C1c2ccccc2[C@@]2(Cc3ccccc3N(Cc3ccccc3)C2=O)[C@H](c2ccc(CO)cc2)N1C1CCCCC1 0.407
COc1ccc(C(O)C2C=CC3C(=O)N(C)C(=O)C3N2Nc2ccccc2)cc1OCc1ccccc1 (stereo not given) 1.03
CCCNC(=O)[C@@]1(c2ccc([N+](=O)[O-])cc2)CC(=O)N(CC23CC4CC(CC(C4)C2)C3)[C@@H]1c1ccc(CO)cc1 0.416
O=C1O[C@@H](c2ccccc2)[C@@H](c2ccccc2)N2[C@@H](c3ccc(O)cc3)[C@]3(C(=O)Nc4ccc(C#CC5(O)CCCCCC5)cc43)[C@@H](C(=O)N3CCCCCCC3)[C@H]12 1.89
CC(C)CNC(=O)[C@@H]1c2ccccc2C(=O)N(Cc2cc(C(F)(F)F)cc(C(F)(F)F)c2)[C@H]1c1ccc(CO)cc1 -0.171
O=C1O[C@H](c2ccccc2)[C@H](c2ccccc2)N2[C@H]1[C@@H](C(=O)O)[C@]1(C(=O)Nc3ccc(C#CC4(O)CCCCCC4)cc31)[C@H]2c1ccc(OCCO)cc1 1.07
CCCC[C@@H]1C[C@H]1[C@@H](NC(=O)c1ccc(-c2ccccc2)cc1)c1ccc(-c2ccccc2)cc1 0.315
Cc1ccccc1C(O)C1C=CC2C(=O)N(C)C(=O)C2N1N1CCCCC1 (stereo not given) 0.723
Cc1cc(C)c(C(O)C2C=CC3C(=O)N(C)C(=O)C3N2Nc2ccccc2)c(C)c1 (stereo not given) 0.944
COc1ccc(C#Cc2ccc3c(c2)[C@]2(C(=O)N3)[C@H](C(=O)NC[C@H](O)c3ccccc3)[C@H]3C(=O)O[C@H](c4ccccc4)[C@H](c4ccccc4)N3[C@@H]2c2ccc(OCCO)cc2)cc1 2.55
C=C(C(=O)CC[C@H](OC(C)=O)c1ccc(OCCO)cc1)C(C)C -1.21
CN(C)C(=O)[C@@]1(CCC(=O)OC(C)(C)C)N=C(c2ccc(OCCCO)cc2)O[C@H]1c1ccccc1 0.401
[N-]=[N+]=NCc1ccccc1C[C@]1(C(=O)O)N=C(c2ccc(OCCCO)cc2)O[C@H]1c1ccccc1CN=[N+]=[N-] 0.563
COc1cc(CO)ccc1OC(C)=O -0.248
CC(C)=CCCC(C)=CC(O)C1C=CC2C(=O)N(c3ccccc3)C(=O)C2N1Nc1ccccc1 (stereo not given) 1.32
CC(C)c1ccc(NN2C(C(O)c3ccc(N(C)C)cc3)C=CC3C(=O)N(c4ccccc4)C(=O)C32)cc1 (stereo not given) 0.53
COCCOC(=O)N1C(=O)[C@@]2(c3cc(C#CCC(C(=O)OC)C(=O)OC)ccc31)[C@H](C(=O)N1CCCCCCC1)[C@H]1C(=O)O[C@H](c3ccccc3)[C@H](c3ccccc3)N1[C@@H]2c1ccc(OCCO)cc1 1.3
O=C1OCCC=C[C@H]2OC34C=CCN(Cc5ccccc5)C(=O)[C@H]3N(CCCCCCO)C(=O)[C@@H]4C12 (stereo not given in full) -0.208
Cc1ccc(S[C@]2(C(=O)NCCN3CCOCC3)CC(=O)N(Cc3cc(C(F)(F)F)cc(C(F)(F)F)c3)[C@@H]2c2ccc(CO)cc2I)cc1 -0.407
CCCCCN1CC=CC23O[C@@H]4/C=C\CCC(C)OC(=O)C4[C@H]2C(=O)N(CCCCCO)[C@@H]3C1=O (stereo not given in full) 0.357
O=C1C2C=CC(C(O)c3cccs3)N(Nc3ccccc3F)C2C(=O)N1c1ccccc1 (stereo not given) 0.574
NCCCCCCNC(=O)[C@H]1C[C@H]2C(=O)NCC(=O)N2[C@H]1c1cccc(OCCO)c1 -0.475
COC(=O)C(CC#Cc1ccc2c(c1)[C@]1(C(=O)N2)[C@H](c2ccc(OCCO)cc2)N2[C@H](c3ccccc3)[C@H](c3ccccc3)OC(=O)[C@H]2[C@@H]1C(=O)NC[C@H](O)c1ccccc1)C(=O)OC 1.05
CCCN1C(=O)[C@@]2(CCC(=O)OC(C)(C)C)N=C(c3ccc(OCCCO)cc3)O[C@H]2c2ccccc21 0.717
